High-throughput results deposited in PubChem BioAssay by several laboratories.
AHR act: activators of human aryl hydrocarbon receptor; P35869; AHR-responsive luciferase reporter cells, luminescence; activation, % at 5 µM; 320,000 tested, 2.5% active; in the data active = activation above about 47%;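 also: 0% = vehicle wells and 100% = reference agonist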
PLC-beta3 inh: inhibitors of human phospholipase C beta3. AID 720704. Purified PLC-beta3, fluorogenic substrate, fluorescence. inhibition, % at 12.2 µM. 370,000 tested, 0.18% active; in the data active = inhibition above about 11%;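 also: 0% = median of compound wells on plate and 100% = full blocker control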
HIF act: HIF pathway transcriptional activation; U2OS HRE-luciferase reporter, luminescence; normalized: DMSO 0%, desferrioxamine 100%; AID 1910; 300,000 tested, 0.32% active; activation, % at 7.5 µM (by protocol);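 active = mean activation of at least 10% of the iron chelator positive control signal, with at least half of replicates also reaching 10%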
PLC-gamma1 inh: blocks human PLC-gamma1 enzyme activity. purified PLC-gamma1, fluorogenic substrate, fluorescence. inhibition, % at 12.2 µM. 370,000 tested, 0.84% active. AID 720700; in the data active = inhibition above about 9.5%
Yeast superoxide: yeast age-related superoxide inhibition as caloric restriction mimetic; S. cerevisiae aged cells, superoxide DHE fluorescence; active compounds read low; superoxide response (% of plate mean), % at 10 µM; 330,000 tested, 0.18% active; AID 2690;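 active = superoxide response under a set limit, about three screen SD below normal, cut at about 65% in these data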;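 also: yeast aged for seven days with compound at 30 °C before DHE staining; 100% = average MFI of all compound-treated wells on the plate with controls excluded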
sPLA2-III inh: Inhibits HGIII-sPLA2 liposome hydrolysis, primary screen; Q9NZ20; QFRET BODIPY PC-A2 liposome hydrolysis, fluorescence; inhibition, % at 12.2 µM; 370,000 tested, 0.56% active; AID 743126;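 active = inhibition above mean plus 3 SD of compounds lying within the high and low control bounds, cut at about 19% in these data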;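 also: 0% = median of test compound wells and 100% = no enzyme DMSO wells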
Superoxide pick: yeast aging superoxide inhibition, cherry pick confirmation; shares compounds with Yeast superoxide; AID 434994; 850 tested, 1% active; superoxide response (% of plate), % at 10 µM; S. cerevisiae aging, superoxide DHE fluorescence; active compounds read low;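 active = superoxide signal below 65% of the plate average of sample wells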;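 also: cells aged with compound for 7 days at 30 degrees C before staining; 100% equals mean DHE fluorescence of all compound wells on the plate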
DHE counter: DHE fluorescence interference, counter-screen artifact. shares compounds with Yeast superoxide. S. cerevisiae BY4741, flow cytometry; active compounds read low. fluorescence response, % at 10 µM. 850 tested, under 10 active. AID 435000;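 active = fluorescence response below 15%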;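 also: percent of the mean fluorescence averaged over all compound wells on the plate; lower means stronger quenching of DHE signal or ROS scavenging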
* hit, by the source's call; . = no result shown. A selection: hits, their analogues and other compounds. The true share with any hit is near 3.9%.

SMILES	AHR act	PLC-beta3 inh	HIF act	PLC-gamma1 inh	Yeast superoxide	sPLA2-III inh	Superoxide pick	DHE counter
Cc1nc(-c2ccc(Cl)cc2)sc1C(=O)O	7	-3	2	-1	131	-2	.	.
Cn1c(=O)c2[nH]c(N3CCCCC3)nc2n(C)c1=O	10	2	0	4	65*	6	80	90
CCOC(=O)C/C(C)=N/NC(=O)c1cccs1	7	.	2	.	63*	.	113	99
COC(=O)[C@]12C[C@H](CC(=O)NCCCN3CCCC3=O)C(=O)N(CCc3ccc(OC)c(OC)c3)C1=C[C@H](C(C)(C)C)O[C@@H]2C	.	0	.	5	.	5	.	.
O=C(O)c1cc(NC(=O)c2ccc3c(c2)C(=O)N(Cc2cccnc2)C3=O)cc(C(=O)O)c1	1	-8	0	-1	96	-1	.	.
COC(=O)C1CN(C(=O)C(C)Oc2ccccc2Cl)c2ccccc2O1 (stereo not given)	10	-3	-32	1	64*	2	101	102
Cc1cc(C)n2nc(-c3sccc3-n3c(C)ccc3C)cc2n1	52*	-57	.	-51	86	6	.	.
COc1ccccc1CNC(=O)c1cc(-c2ccccc2C)n(CC2CC(c3cccc([N+](=O)[O-])c3)=NO2)n1 (stereo not given)	1	4	.	1	109	-15	.	.
OC[C@@H]1CN(Cc2cccnc2)C[C@H](n2cnc3c(N4CCN(c5ccccc5)CC4)ncnc32)O1	.	5	.	6	.	11	.	.
O=C(Nc1nnc([C@@H]2C[C@H](O)[C@@H](CO)O2)s1)c1cccc(OC(F)(F)F)c1	.	1	.	-5	.	5	.	.
O=C(c1cccc(F)c1)N1CCN(c2cccc(C(F)(F)F)c2)CC1	-7	2	0	4	100	2	92	89
CC1CCN(S(=O)(=O)c2ccc(C(=O)Nc3nnc(C4CC4)o3)cc2)CC1	-2	-10	0	0	83	-5	87	98
CC(C)(C)NC(=O)c1cccc2c1-c1ccccc1C2=O	-1	-7	-17	1	42*	6	103	111
O=C(CSc1nc2ccccc2o1)N1CCN(S(=O)(=O)c2ccc3ccccc3c2)CC1	6	1	0	-3	64*	1	111	117
COc1cc(C)c(Cl)cc1S(=O)(=O)N1CCCC1	0	2	0	2	100	0	103	90
Cn1c(=O)c2c(nc(CN3CCOCC3)n2CCN2CCOCC2)n(C)c1=O	-2	.	0	.	60*	.	94	92
O=C(NC1CCCCC1)C1c2ccccc2OCC(=O)N1Cc1ccco1 (stereo not given)	.	0	.	2	.	6	.	.
COc1ccc(/C=C2\SC(N3CCCCC3)=NC2=O)cc1	49*	-6	-23	5	55*	-2	98	99
O=C(Nc1ccccn1)c1ccco1	2	-1	1	-1	106	1	.	.
COCC(=O)Nc1ccc(S(=O)(=O)N2CCCC2)cc1	0	-1	0	5	88	0	99	100
Cc1ccc(NC(=O)c2ccc(F)cc2)cc1S(=O)(=O)N1CCCCCC1	0	8	0	8	88	-16	.	.
Cc1ccc(S(=O)(=O)c2nc(-c3ccccc3Cl)oc2N(C)C)cc1	1	-6	56*	-1	95	7	.	.
Cc1nc(Nc2ccc(S(=O)(=O)N3CCCCC3C)cc2)c2nnn(Cc3ccccc3)c2n1 (stereo not given)	1	-16	0	-16	59*	-2	106	109
CC(=O)Nc1cccc(-c2cc(C(C)=O)c3n(c2=O)CCC3)c1	.	-1	.	0	.	14	.	.
N#Cc1c(F)cccc1NCc1cccnc1	8	-6	-4	-3	56*	-21	97	94
SMILES	AHR act	PLC-beta3 inh	HIF act	PLC-gamma1 inh	Yeast superoxide	sPLA2-III inh	Superoxide pick	DHE counter
Cc1ccc(C(=O)c2c3ccc(C(F)(F)F)cc3[n+]([O-])n2CCCN)cc1	27	-6	3	-3	84	11	.	.
Cn1c(=S)[nH]c(=O)c2ncc(=O)[nH]c21	-1	7	0	5	63*	2	103	91
CCCCc1cc(=O)oc2cc(OCC(=O)N3CCC(C(=O)O)(c4ccccc4)CC3)ccc12	1	0	0	-1	64*	2	113	95
C=CCn1c(O)c(N=NC(=O)OC(C)(C)C)c2ccccc21	30	3	0	1	99	-1	.	.
CCc1ccccc1NC(=O)Cn1nc(C)n2cccc2c1=O	0	-4	0	1	63*	6	98	88
COc1ccc(-n2c(COc3ccccc3)nnc2SCc2nc3ccccc3[nH]2)cc1	.	-6	.	-5	.	-14	.	.
COc1cc2[nH]c(=S)nc(NCCc3ccc(C)cc3)c2cc1OC	.	-5	.	-3	.	10	.	.
Cn1nnnc1SCC(=O)NC(=O)c1cccc([N+](=O)[O-])c1	3	-4	0	0	98	3	.	.
CC1CCCCN1S(=O)(=O)c1ccc(C(=O)Nc2nnc(C3CC3)o2)cc1 (stereo not given)	0	-8	0	4	91	1	97	102
COc1ccc2[nH]c3c(=O)n(N)c(C)nc3c2c1	41	-187	0	-176	92	0	.	.
COc1cc([N+](=O)[O-])ccc1NC(=O)NCC1CCN(Cc2ccc(Cl)cc2)CC1	3	-1	-12	4	30*	-13	104	111
O=C(CCn1nc(-c2ccc(Cl)cc2)c2ccccc2c1=O)Nc1cccnc1	3	-2	-1	2	95	-8	.	.
COc1ccc(/C(C)=N/OCC(=O)N=Nc2c(O)[nH]c3ccc(Br)cc23)cc1	4	2	0	0	85	-5	.	.
CCOC(=O)N1CCN(C(=O)c2[nH]c(C(F)(F)F)nc2-c2ccccc2)CC1	.	3	.	2	.	0	.	.
COc1cc2c(c(OC)c1)C(=O)O[C@H](C)C[C@@H]1O[C@H]1CCCCC(=O)C2	.	-3	.	-2	.	7	.	.
CCOC(=O)[C@]12CCCC3=C1N(CCC3)C(=O)[C@@H](CC(=O)NCc1ccc(C)o1)C2	.	3	.	2	.	-6	.	.
CCn1c2ccccc2c2cc([N+](=O)[O-])ccc21	3	-10	0	-6	98	-1	99	93
Cc1nnc(-c2cccc(Br)c2)c2cn(-c3ccccc3)nc12	48*	2	0	-1	83	5	.	.
